hcGAS inh: inhibitors of human cGAS; inhibition, % at 12.5 µM; AID 1259398; recombinant h-cGAS, ATP depletion, Kinase-Glo luminescence; Q8N884; 290,000 tested, 0.081% active;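 note: 0% = vehicle reaction and 100% = reaction without DNA for no activity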
Target sequence (Q8N884 whole entry, looked up): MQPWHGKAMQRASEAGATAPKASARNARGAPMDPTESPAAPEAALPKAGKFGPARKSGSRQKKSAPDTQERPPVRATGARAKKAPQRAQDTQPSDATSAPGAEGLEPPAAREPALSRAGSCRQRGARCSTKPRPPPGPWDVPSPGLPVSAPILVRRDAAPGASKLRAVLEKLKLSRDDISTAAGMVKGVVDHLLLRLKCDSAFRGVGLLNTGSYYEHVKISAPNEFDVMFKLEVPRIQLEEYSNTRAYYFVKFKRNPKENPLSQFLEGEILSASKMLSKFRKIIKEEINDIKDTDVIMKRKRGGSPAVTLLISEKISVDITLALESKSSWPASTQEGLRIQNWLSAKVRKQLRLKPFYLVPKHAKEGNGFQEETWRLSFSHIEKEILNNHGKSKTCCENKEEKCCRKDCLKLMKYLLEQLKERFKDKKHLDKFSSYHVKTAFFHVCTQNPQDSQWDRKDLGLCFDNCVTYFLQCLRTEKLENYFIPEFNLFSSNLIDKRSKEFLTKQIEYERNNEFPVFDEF
NPYLR7 ag: activates Aedes aegypti NPYLR7 receptor; HEK293T NPYLR7/Galpha15, GCaMP6s calcium fluorescence; activation, % at 10 µM; 270,000 tested, 0.15% active; in the data active = activation above about 40%;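 note: 0% = vehicle and 100% = reference agonist at the receptor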
mcGAS lum: inhibitors of mouse cGAS; Q8C6L5; 160,000 tested, 0.15% active; inhibition, % at 12.5 µM; recombinant cGAS, Kinase-Glo ATP depletion luminescence;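 note: 0% = negative control wells and 100% = reference inhibitor with no enzyme activity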
The depositor's hits bear a star; . = no result shown; ! = not active in a repeat. Rows were chosen to be rich in hits. Some 0.3% of all compounds tested hit in one or more screens of this group. Cut-off read from the data, not from the text of the source, unless noted: active = inhibition above about 40%; inactive = the rest.

SMILES	hcGAS inh	NPYLR7 ag	mcGAS lum
COc1ccc(C(=O)N(Cc2ccccc2)C2CCC(NC(=O)C3CCN(C(=O)c4cccc(F)c4)CC3)CC2)cc1 (stereo unspecified)	-2	4	-8
COc1cc(C=C(C#N)S(=O)(=O)c2cc(Cl)ccc2Cl)cc(OC)c1	2	2	.
CCOc1cc2c(cc1N)OC(C)C2 (stereo unspecified)	-1	-2	-5
C=CCN1C=CC(=CC=C(C#N)C#N)C=C1	-4	72*	.
COCCN=Cc1cc(Br)cc(Br)c1O	68*	9	2
O=[N+]([O-])c1c[n+]([O-])n(-c2ccc3c(c2)OCCO3)n1	-2	2	-8
Cc1ccc(-c2ccc(/C=N\Nc3nc4nonc4nc3Nc3ccc(Br)cc3)o2)cc1Cl	3	-2	84*
CC(C)(C)Nc1c(-c2ccc(F)cc2)nc2ccccn12	-3	9	-4
Cc1nc(C)c(Cc2c(F)cccc2Cl)c(N2CCN(C(=O)C3CC3)CC2)n1	-1	.	-8
NC(=O)c1ncn(C2O[C@H](CO)[C@@H](O)[C@H]2O)c1N (stereo partly specified)	-8	5	.
COc1ccc(-c2coc3cc(O)ccc3c2=O)c(O)c1O	51*	.	68*
COCc1cc(C)nc(OCC(=O)N/N=C\c2ccccc2Cl)c1C#N	-3	5	-5
COc1cc(C=NNC(=O)c2ccccc2O)cc(Br)c1O	0	0	.
Cc1ccc(C2=NN(C(=O)CN3CCN(C)CC3)C(c3ccccc3Cl)C2)cc1 (stereo unspecified)	1	45*	0
COc1cccc(CNC(=O)C2CCN(C(=O)CCNC(=O)C3CCN(c4nccc(C(F)(F)F)n4)CC3)CC2)c1	-2	2	-6
CCCC(=O)NC(c1cccc([N+](=O)[O-])c1)c1ccc2cccnc2c1O (stereo unspecified)	-2	0	.
O=C(CN1C(=O)CCC1=O)Nc1c2c(nn1-c1ccccc1)CCC2	1	7	.
Cc1ccc(NC(=O)N(CC(=O)N(Cc2ccc(F)cc2)Cc2ccc(C)o2)CC2CCCO2)c(C)c1 (stereo unspecified)	89*	-4	-4
COc1cc(C=C(C#N)C(N)=O)cc(OC)c1O	9	24	.
COc1ccc(Nc2nnc(-c3cc4cc(Cl)ccc4oc3=O)s2)c(OC)c1	-4	-10	-4
O/N=C1/CCCc2c1nc(-c1cccc(F)c1)n2O	-6	0	-8
CN(C)c1ccc(/C=C2/C(=O)NC(=O)N(Cc3ccccc3)C2=O)cc1	11	5	-3
COCCNC(=O)c1cc(NC(=O)c2cccc(Cl)c2)ccc1N1CCC(Cc2ccccc2)CC1	-5	.	-6
O=C(COc1ccc(Cl)cc1)N1CCCC(OCc2cccc(Cl)c2)C1 (stereo unspecified)	-4	-2	-4
CCN(CC)c1ccc(/C=C2/SC(=S)N(CC(=O)O)C2=O)cc1	1	42*	0
SMILES	hcGAS inh	NPYLR7 ag	mcGAS lum
CCCC(NC(=O)N1CCN(S(=O)(=O)N(CC)CC)CC1)c1ccccc1 (stereo unspecified)	-3	3	-14
Cc1ccc(C)c(-n2c(CNC(=O)COc3ccccc3)nnc2SCC(=O)Nc2nccs2)c1	-5	6	-5
COCCN=Cc1cc(I)cc(I)c1O	77*	51*	.
CCOc1ccccc1NC(=O)N1CC(=O)N2CCc3c(F)cccc3C2C1 (stereo unspecified)	0	10	-3
CCC(C(=O)NC(Cc1ccccc1)c1nnc(SCc2ccc(F)cc2)n1-c1cc(Cl)ccc1C)c1ccccc1 (stereo unspecified)	-2	9	-3
c1nc(NN=C2C3CC4CC(C3)CC2C4)c2c3c(sc2n1)CCC3	10	-2	3
O=c1[nH]c2ccc(Cl)cc2o1	-4	7	.
CN(C)CCCN(C(=O)c1ccc(Br)s1)c1nc2ccc(Cl)cc2s1	-6	5	-8
CC(C)N1CCc2c(sc(NC(=O)C3CC3)c2-c2nc3ccccc3s2)C1	45*	166*	32
Oc1ccccc1C1=NNC2(CC3CC2C2CCCC32)S1 (stereo unspecified)	78*	-8	.
Cc1oc(-c2ccccc2)nc1C(=O)NCC1CCCCC1	-16	4	.
NC(=O)NN=Cc1cc(Br)cc(Br)c1O	8	1	.
Cc1c(C(=O)O)cnc2c([N+](=O)[O-])cnn12	41*	-12	15
Fc1ccccc1C1NCCc2cc3c(cc21)OCCO3 (stereo unspecified)	-8	0	.
Cc1cc(NC(=O)CCl)ccc1N1CCCC1	0	5	1
Cc1ccc(C)c(C2C(C#N)C(=N)SC(=N)C2C#N)c1 (stereo unspecified)	-3	120*	.
COC(=O)c1ccc(C=CC(=O)c2ccc(O)c(OC)c2)cc1	-4	0	44*
O=C(CN1CCCCCC1)NCCn1nnc2ccccc21	2	8	.
CCOC(=O)c1cc(-c2ccc(Cl)cc2Cl)n(-c2ccc(C(=O)N3C(C)C=CC3C)cc2)n1 (stereo unspecified)	-4	5	-6
NC(=O)C1CCN(C2CC(=O)N(c3ccc(C(=O)O)cc3)C2=O)CC1 (stereo unspecified)	-1	1	-3
O=C1/C(=C/c2cc3cc(Br)ccc3o2)Oc2c1ccc(O)c2CN1CCOCC1	-4	28	-4
Cc1ccc(N2NC(=O)/C(=C/c3cccc(OC(=O)c4cccs4)c3)C2=O)cc1Cl	0	0	53*
COC(=O)C(C)Sc1nc2sc3c(c2c(=O)n1Cc1ccccc1)CCC3 (stereo unspecified)	10	-6	.
C=C1C(=O)O[C@@H]2C[C@@]3(C)CCC[C@H](C)C3=C[C@H]12	-4	-6	93*
N=C(N)c1ccc(OCCCCCOc2ccc(C(N)=O)cc2)cc1	-6	5	0
SMILES	hcGAS inh	NPYLR7 ag	mcGAS lum
COc1ccc(/C=C2\Oc3c(ccc4c3CN(CC3CCCO3)CO4)C2=O)cc1OC (stereo unspecified)	-5	88*	-6
Cc1nc2ncccc2cc1C(=O)N1CCC2(CCNC(=O)CC2)CC1	-2	55*	.
CC(C)N=c1c([N+](=O)[O-])nn(-c2ccc(Cl)cc2)n1O	-3	95*	-9
NC(=O)c1cnc(Sc2ccc3[nH]c(=O)oc3c2)c(Cl)c1	-8	16	-15
O=C(Nc1cccc(-c2cccc(-c3ccc4c(c3)OCCO4)n2)c1)C1CCCCC1	-8	-7	-6
O=C(OCC1(O)C(Cl)C=CC(OC(=O)c2ccccc2)C1O)c1ccccc1 (stereo unspecified)	-2	-14	48*
O=C(N=Nc1c(O)[nH]c2ccc(Br)cc12)c1ccccc1Cl	1	72*	-3
CSCc1ccc(C(=O)N2CCC(n3nc(C)cc3C)C2)o1 (stereo unspecified)	-5	13	.
Cc1cc(O)c(CN2CCN(CCO)CC2)c2c1C(=O)/C(=C/c1ccco1)O2	-2	28	-10
COCCCNCc1c(-c2ccccc2)noc1N1CCc2ccccc2C1	-3	15	.
Cc1[nH]ccc2c1[nH]c1cc(=O)ccc12	49*!	-4	43*
O=C(c1ccc2c(c1)CCCC2)N(Cc1ccco1)Cc1cccs1	-7	0	.
CCOc1ccc(/C=C2N=C(/C=C/c3ccc(C)cc3)OC\2=O)cc1	-2	0	.
O=C1Nc2ccccc2C1C=NN1CCOCC1 (stereo unspecified)	-3	51*	-7
O=C(O)c1ccc2c(c1)C1C=CCC1C(c1ccc(Br)cc1)N2 (stereo unspecified)	77*	-7	100*
CCN1CCN(Cc2c(O)ccc3c2O/C(=C\c2cc4cc(Br)ccc4o2)C3=O)CC1	-7	79*	-3
OC1CCCN(c2cncc(OCC(F)(F)C(F)F)n2)C1 (stereo unspecified)	-10	-9	.

Source: PubChem BioAssay
